The source of these data is PubChem BioAssay (NCATS).

Molecules are shown by their SMILES. Unmarked numbers belong to inactive results. Where a call stands in place of a potency, no number is given. Active and inactive are the calls of the source. The call rests on the fitted dose curve; in most records, active means well fitted inhibition curve with a large enough effect; inconclusive means small, poorly fitted or top-dose-only effect; inactive means no such curve, though single readings can be large or run the other way.

The nature of the test: qHTS assay for measurement of the activity of small molecule inhibitors on Zika virus induced Caspase-3 activity in human astrocytoma cells (AID 1224859). Conditions: SNB-19 ZIKV-induced caspase-3/7, luminescence, 6 h; series mostly up to 45.7 µM; activity change, negative = inhibition: at the top concentration. The text has this:
National Center for Advancing Translational Sciences [NCATS]
Johns Hopkins University School of Medicine
Increase in the Caspase-3 activity indicates an activation of apoptosis cell death pathway caused by Zika virus infection in certain types of neuronal cells including human neural progenitor cells (hNPCs), astrocytes, and astrocytoma cell line (SNB-19). This cell-based caspase-3 activity assay measures the increased caspase-3 activity in the astrocytoma cell line (SNB-19) after a 6-hour Zika virus infection with a luminescence readout. A decrease in the luminescence signal in this assay by small molecule treatment indicates an inhibitory effect of that small molecule on the Zika virus induced caspase-3 activity that may correlate with its effect on reduction of Zika virus caused cell death.
The medium for SNB-19 cells is composed of RPMI 1640 (ATCC, Cat.# 30-2001), 10% fetal bovine serum (FBS) (GE healthcare Life Sciences, Cat.# SH30071.03), and 1% Pen/Strep (Gibco, Cat.# 15140-122). A Caspase-Glo 3/7 assay kit (catalog number G8092; Promega, Madison, WI) was used to detect caspase-3 activity induced by Zika virus infection in human cells. The reagent mixture was reconstituted as described in the protocol from the manufacturer. Polystyrene tissue culture treated and PDL coated white plates were obtained from Greiner Bio-One (Monroe, NC). Cells were seeded in 384- or 1536-well assay plates and cultured at 37 C with 5% CO2 for 16 to 20 hours. The typical cell seeding density in the 1536-well plate assay is 250 cells/well in 3ul medium for SNB-19 cells in tissue culture treated plates. Compounds were added to cells and incubated for one hour before addition of ZIKV solution to cells (2 FFU/cell). After incubation at 37 C with 5% CO2 for 6 hours, the reagent mixture of Caspase-Glo 3/7 assay kit was added to each well, followed by incubation at room temperature for 30 minutes. The luminescence intensity of the assay plates was measured using a ViewLux plate reader (PerkinElmer). Data were normalized by using the cell-containing wells without ZIKV as a negative control (0% induction of caspase 3/7 activity) and wells containing ZIKV infected cells (Caspase-3 activity induced) as a positive control (100% induction of caspase 3 activity). The percentage inhibitions of the increased Caspase-3 activity by small molecule inhibitors were then calculated.
In general terms: Quantitative high-throughput screening tests each substance at several concentrations.
Turning to `CN(C)CCc1c[nH]c2ccc(Cn3cncn3)cc12`, the “activity change, negative = inhibition” value was 11.5%. On to `CCN(CC)CCOc1ccc(Nc2ncc3cc(-c4c(Cl)cccc4Cl)c(=O)n(C)c3n2)cc1`, for which the “activity change, negative = inhibition” value was 86.5%.

With `O=C(O)c1cccnc1Nc1cccc(C(F)(F)F)c1`, the “activity change, negative = inhibition” value is -16.5%. On to `CN(C)[C@@H](CCOc1cccc2ccccc12)c1ccccc1`, for which the Potency result was “inactive”. The same measure, in the same setting: to `O=c1c(O)c(-c2cc(O)c(O)c(O)c2)oc2cc(O)cc(O)c12` belongs “inactive”.

Consider `CC(C)[N+]1(C)[C@@H]2CC[C@H]1CC(OC(=O)C(CO)c1ccccc1)C2` (stereo not given in full), for which the “activity change, negative = inhibition” value is 1.61%.

With `N=C(N)c1ccc2cc(OC(=O)c3ccc(N=C(N)N)cc3)ccc2c1`, the Potency entry is “inactive”. On the same count and under the same terms, under `COc1ccc2cc([C@H](C)C(=O)O)ccc2c1` stands “inactive”; under `CN(C)CCCC1(c2ccc(F)cc2)OCc2cc(C#N)ccc21` (stereo not given), “inactive”; under `O=C(NCCO[N+](=O)[O-])c1cccnc1`, “inactive”. Same read-out and setting: to `CC1(C)CCC(C)(C)c2cc(NC(=O)c3ccc(C(=O)O)cc3)ccc21` belongs “inactive”. In the case of `CCOC(=O)C1=C[C@@H](OC(CC)CC)[C@H](NC(C)=O)[C@@H](N)C1`, the “activity change, negative = inhibition” value is -9.96%. For the compound `COc1ccccc1N1CCN(CCN(C(=O)C2CCCCC2)c2ccccn2)CC1`, the “activity change, negative = inhibition” value was 31.6%. In the case of `Cc1cccc(CN2CCN(C(c3ccccc3)c3ccc(Cl)cc3)CC2)c1` (stereo not given), the Potency entry is “inactive”. Still for that read-out and setting: to `C=CCc1cc(OC)c(O)c(C(=O)NCCO)c1` belongs “inactive”; to `O=c1cc(N2CCOCC2)oc2c(-c3ccccc3)cccc12`, “inactive”; to `O=C1c2ccccc2-c2n[nH]c3cccc1c23`, “inactive”. Consider `C[Se]CCC(N)C(=O)O` (stereo not given), for which the “activity change, negative = inhibition” value was -27% [at 92.8 µM]. For `Nc1ccc(S(N)(=O)=O)cc1`, the Potency result was “inactive”.

Regarding `Nc1nc(Cl)nc2c1ncn2[C@H]1C[C@H](O)[C@@H](CO)O1`, the “activity change, negative = inhibition” value was 22.9%. As for `COc1cc2c(N3CCN(C(=O)Nc4ccc(OC(C)C)cc4)CC3)ncnc2cc1OCCCN1CCCCC1`, the Potency entry is “inactive”. Still for that read-out and setting: under `Cc1nccn1CC1CCc2c(c3ccccc3n2C)C1=O` (stereo not given) stands “inactive”; under `Clc1ccc(C(Cn2ccnc2)OCc2c(Cl)cccc2Cl)c(Cl)c1` (stereo not given), “inactive”. With `C[C@@H](c1ncncc1F)[C@](O)(Cn1cncn1)c1ccc(F)cc1F`, the “activity change, negative = inhibition” value was -2.87%. The same measure, in the same setting: under `C[C@]12CCC(=O)C=C1CC[C@@H]1[C@H]2[C@@H](O)C[C@@]2(C)[C@H]1CC[C@]2(O)C(=O)CO` stands 1.33%. For the compound `CC(C)[C@H](N)C(=O)OCCOCn1cnc2c(=O)[nH]c(N)nc21`, the Potency result was “inactive”. Same read-out and setting: to `Cc1ccc(C)c(OCCCC(C)(C)C(=O)O)c1` belongs “inactive”. For `O=C(OC1C[C@H]2CC[C@@H](C1)[N+]21CCCC1)C(O)(c1ccccc1)c1ccccc1` (stereo not given in full), the “activity change, negative = inhibition” value was 12.5%. For `COc1cc(Nc2c(C#N)cnc3cc(OCCCN4CCN(C)CC4)c(OC)cc23)c(Cl)cc1Cl`, the Potency result is “inactive”. Turning to `O=C(O)c1cc(=O)c2c(OCC(O)COc3cccc4oc(C(=O)O)cc(=O)c34)cccc2o1`, the “activity change, negative = inhibition” value is 0.758%.

For `Cc1ccc(Nc2nccc(N(C)c3ccc4c(C)n(C)nc4c3)n2)cc1S(N)(=O)=O`, the Potency entry is “inactive”. With `CCOc1cc(CC(=O)N[C@@H](CC(C)C)c2ccccc2N2CCCCC2)ccc1C(=O)O`, the “activity change, negative = inhibition” value is 10.3%. Consider `O=c1c(O)c(-c2ccc(O)cc2O)oc2cc(O)cc(O)c12`, for which the Potency result was “inactive”. Consider `CCN(CC)CCOc1ccc(Cc2ccccc2)cc1`, for which the Potency entry was “inactive”.

In the case of `CS(=O)(=O)OCCCCOS(C)(=O)=O`, the Potency result is “inactive”.

Turning to `Oc1ccc(OCc2ccccc2)cc1`, the “activity change, negative = inhibition” value is -8.2%.

Take `CC1(C)NC(=O)N(c2ccc([N+](=O)[O-])c(C(F)(F)F)c2)C1=O`: the Potency result was “inactive”. Still for that read-out and setting: under `COc1cc(C(C)=O)ccc1OCCCN1CCC(c2noc3cc(F)ccc23)CC1` stands “inactive”. `O=C(NCC1CCCCN1)c1cc(OCC(F)(F)F)ccc1OCC(F)(F)F` (stereo not given): the “activity change, negative = inhibition” value was -29.8%. `Cc1cc(Cl)ccc1OCCCC(=O)NO`: the “activity change, negative = inhibition” value was 2.64%.
